# From publication PMC11062922 (Nature Chemical Biology, 2023)
# Where two headings read alike, the source gives them in different places.
# What was measured:
# Design in all cases: species or system human, MV4-11 + K-562 + COLO205 + SK-N-BE2 + OVCAR-8
# AKT2 = conditions: read-out: apparent Kd, compound concentrations: 100 nM and 1000 nM (sheet 'Samples'), n = 1
# ATR = conditions: read-out: apparent Kd; compound concentrations: 100 nM and 1000 nM (sheet 'Samples'), CATDS: 1.78741670317108E-2; n = 1
# DJA1 = test system: T1, DJA1; conditions: read-out: apparent Kd, n = 1
# T1 construct: gene DNAJA1
# FRK = conditions: read-out: apparent Kd; compound concentrations: 100 nM and 1000 nM (sheet 'Samples'), CATDS: 1.6945625051929199E-2; n = 1
# IRAK4 = conditions: read-out: apparent Kd; compound concentrations: 100 nM and 1000 nM (sheet 'Samples'), CATDS: 1.2053772539955101E-2; n = 1
# MAP2K1 = conditions: read-out: apparent Kd, compound concentrations: 100 nM and 1000 nM (sheet 'Samples'), n = 1
# NLK = conditions: read-out: apparent Kd; compound concentrations: 100 nM and 1000 nM (sheet 'Samples'), CATDS: 1.3463251782528499E-2; n = 1
# JAK2 = conditions: read-out: apparent Kd, compound concentrations: 100 nM and 1000 nM (sheet 'Samples'), n = 1
# PIK3CA = conditions: read-out: apparent Kd; compound concentrations: 100 nM and 1000 nM (sheet 'Samples'), CATDS: 0.11301780685695401; n = 1
# CDK6 = conditions: read-out: apparent Kd, compound concentrations: 100 nM and 1000 nM (sheet 'Samples'), n = 1
# ICK = conditions: read-out: apparent Kd, compound concentrations: 100 nM and 1000 nM (sheet 'Samples'), n = 1
# ACAD11 = conditions: read-out: apparent Kd; compound concentrations: 100 nM and 1000 nM (sheet 'Samples'), CATDS: 2.2275059319964801E-2; n = 1
# CDC7 = conditions: read-out: apparent Kd, n = 1
# CDK5 = conditions: read-out: apparent Kd, compound concentrations: 100 nM and 1000 nM (sheet 'Samples'), n = 1
# MAP4K1 = conditions: read-out: apparent Kd, compound concentrations: 100 nM and 1000 nM (sheet 'Samples'), n = 1
# JAK1 = conditions: read-out: apparent Kd; compound concentrations: 100 nM and 1000 nM (sheet 'Samples'), CATDS: 3.3581024780386999E-2; n = 1
# NQO2 = conditions: read-out: apparent Kd; compound concentrations:100 nM and 1000 nM (sheet 'Samples'); n = 1
# [1] = compound concentrations:100 nM and 1000 nM (sheet 'Samples')
smiles,measurement,setting,value
CCn1c(-c2cccnc2O)nc2cnccc21 [SB-736715],potency estimated from few doses,AKT2; CATDS: 1.4638911444233901E-2,1360 nM
same,potency estimated from few doses,ATR,919 nM
same,potency estimated from few doses,"DJA1; compound concentrations: 100 nM and 1000 nM (sheet 'Samples'), CATDS: 1.9156343081097999E-2",812 nM
same,potency estimated from few doses,FRK,1010 nM
same,potency estimated from few doses,IRAK4,2160 nM
same,potency estimated from few doses,MAP2K1; CATDS: 1.2472945477492101E-2,1980 nM
same,potency estimated from few doses,NLK,1640 nM
COc1ccc(Nc2nccc(-c3ccc(NC(=O)c4cc5cc(F)ccc5[nH]4)cc3)n2)cc1 [GSK1229496A],potency estimated from few doses,JAK2; CATDS: 0.41035402481259398,584 nM
CS(=O)(=O)Nc1cccc(-c2ccc3c(NC(=O)C4CC4)n[nH]c3c2)c1 [SB-742864],potency estimated from few doses,"DJA1; compound concentrations: 100 nM and 1000 nM (sheet 'Samples'), CATDS: 0.110016860770891",1630 nM
O=C1N=C(NCCCc2ccccc2)S/C1=C\c1ccc2ncccc2c1 [RO4493941-000],potency estimated from few doses,PIK3CA,241 nM
c1cnn2ncc(-c3ccnc(Nc4ccc5c(c4)OCCO5)n3)c2c1 [GW806290X],potency estimated from few doses,AKT2; CATDS: 2.25042579106303E-2,1300 nM
same,potency estimated from few doses,CDK6; CATDS: 2.20968603607638E-2,1390 nM
same,potency estimated from few doses,ICK; CATDS: 0.106713874587666,50.6 nM
same,potency estimated from few doses,MAP2K1; CATDS: 2.0774102889224599E-2,1730 nM
O=C(O)C(F)(F)F.O=c1[nH]ccc2nc(N[C@@H]3CCNC3)nc(Nc3ccc4c(c3)S(=O)(=O)CC4)c12 [GSK2181306A],potency estimated from few doses,ACAD11,145 nM
same,potency estimated from few doses,"CDC7; compound concentrations: 100 nM and 1000 nM (sheet 'Samples'), CATDS: 3.8653220202105501E-2",57.1 nM
same,potency estimated from few doses,CDK5; CATDS: 1.15516504850929E-2,571 nM
same,potency estimated from few doses,JAK2; CATDS: 1.0295673104193499E-2,781 nM
same,potency estimated from few doses,MAP2K1; CATDS: 9.6647970877986305E-3,947 nM
same,potency estimated from few doses,MAP4K1; CATDS: 1.18408436386705E-2,536 nM
COc1cc(Nc2nccc(-c3cnn4ncccc34)n2)cc(OC)c1 [GW801372X],potency estimated from few doses,ICK; CATDS: 7.2296176142385704E-2,49.6 nM
NC(=O)c1cc(-c2ccccc2)cc2c(C3CCNCC3)c[nH]c12 [GSK301362A],potency estimated from few doses,DJA1; [1],1130 nM
CNCC#Cc1c(F)ccc2c1/C(=C/c1[nH]ccc1OC)C(=O)N2.Cl [RO0281601-001],potency estimated from few doses,CDK6; CATDS: 2.2252804154739798E-2,1820 nM
same,potency estimated from few doses,ICK; CATDS: 2.2639550880060699E-2,1700 nM
same,potency estimated from few doses,JAK1,520 nM
same,potency estimated from few doses,MAP4K1; CATDS: 2.76705176427572E-2,879 nM
CC(C)Oc1ccc2c(-c3ccnc(Nc4ccc(N5CCN(C)CC5)cc4)n3)cnn2n1 [GW696155X],potency estimated from few doses,CDC7; [1],1440 nM
same,potency estimated from few doses,NQO2,1060 nM
NS(=O)(=O)c1ccc(N/N=C2\C(=O)Nc3ccc4ncccc4c32)cc1 [GW305178X],potency estimated from few doses,CDK5; CATDS: 5.4245718700327898E-2,776 nM
